Assay [1] can be described thus: qHTS Assay for Identifying Gametocytocidal Compounds (AID 743244).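 For max response: actives lower the fluorescent signal which means gametocytes are killed.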 Note: potency is the fitted concentration of half-maximal effect. As to conditions: P. falciparum 3D7 stage III-V gametocytes, alamarBlue, 72 h; max response: hits give low values. The procedure, abridged: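 Using 20,000 stage III–V 3D7 gametocytes per well, compounds were incubated 72 h under 37 °C/5% CO2. Viability was then assessed by 24 h alamarBlue reduction, measured fluorometrically at 525/598 nm.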
On the technique in general: Quantitative high-throughput screening tests each substance at several concentrations.

Assay [2] is described as follows: qHTS assay for measurement of the activity of small molecule inhibitors on Zika virus induced Caspase-3 activity in human iPSC derived neural progenitor cells (hNPCs) (AID 1224857). Note: nearly all actives have a fitted effect of over 65% in size. In short, it runs like this: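 After overnight (16–20 h) culture at 350 cells/well, hNPCs get compound, then ZIKV 2 FFU/cell one hour later. Six hours on, Caspase-Glo 3/7 is added and luminescence measured.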

The nature of assay [3]: qHTS assay for measurement of the activity of small molecule inhibitors on Zika virus induced Caspase-3 activity in human astrocytoma cells (AID 1224859). The procedure, abridged:
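Inhibition of Zika-induced caspase-3/7 activity: SNB-19 cells, 1 h compound pretreatment, ZIKV 2 FFU/cell for 6 h at 37 C, Caspase-Glo luminescence read-out.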

Assay [4] can be described thus: qHTS assay for small molecule agonists of the antioxidant response element (ARE) signaling pathway measured by Nrf2-dependant transcriptional activity (AID 720636; active = well fitted curve in the direction sought with a large enough effect in the repeat runs; an effect the other way counts as inactive or inconclusive). The procedure, abridged: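 ARE-luc HepG2 cells carrying an Nrf2-responsive luciferase reporter were plated in medium with 1% dialyzed FBS, left 6 hr at 37 C to attach, then exposed to compound for 16 hr. Luciferase luminescence was read after ONE-Glo addition.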

Assay [5] is described as follows: qHTS assay for cell viability of the p53RE-bla HCT-116 cell line (AID 743292). Note: nearly all actives have a fitted effect of over 55% in size. Note: potency is the fitted concentration of half-maximal effect. In short, it runs like this: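 CellSensor p53RE-bla HCT-116 cells, 4,000/well, preincubated 5 h at 37 C, then exposed to compounds in DMSO for 16 h at 37 C. Viability read as CellTiter-Glo luminescence (intracellular ATP) after 30 min at room temperature.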
Assay [6] in a line: P-glycoprotein substrates identified in KB-8-5-11 adenocarcinoma cell line, qHTS therapeutic library screen (AID 1346987). Note: series mostly up to about 44 µM; nearly all actives have a fitted effect of over 65% in size. In short, it runs like this:
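In this qHTS, P-gp-rich KB-8-5-11 cells received library compounds across a concentration range. Viability was quantified by luminescence after 72 h at 37 degree C.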

Assay [7] is described as follows: qHTS assay for small molecule antagonists of the retinoid-related orphan receptor gamma (ROR-gamma) signaling pathway - cell viability counter screen (AID 720652; active = well fitted curve in the direction sought with a large enough effect in the repeat runs; an effect the other way counts as inactive or inconclusive;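 note: CHO reporter cells with doxycycline-induced ROR-gamma expression; series mostly up to about 92 µM; compound exposure lasted 16 hr before ATP read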). In short, it runs like this: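 CHO RORE-LUC/TET-ROR line, 1,000 cells/well, 37 C 5% CO2 5 hr; cpd or DMSO + doxycycline induction, 16 hr. CellTiter-Glo, 30 min RT, luminescence = ATP content.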
Assay [8] in a line: qHTS assay for small molecule agonists of the antioxidant response element (ARE) signaling pathway measured by Nrf2-dependant transcriptional activity - cell viability counter screen (AID 720653; active = well fitted curve in the direction sought with a large enough effect in the repeat runs; an effect the other way counts as inactive or inconclusive). As to conditions: ARE-bla HepG2 viability, CellTiter-Glo ATP luminescence, 16 h; max response: hits give low values. In short, it runs like this:
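ARE-bla HepG2 cells (2,000/well) rested 5 hrs at 37C/5% CO2, then exposed to compounds in DMSO for 16 hrs. Viability was read in the same wells as intracellular ATP by luminescence, 30 min at room temperature after reagent addition.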

Assay [9] can be described thus: qHTS assay for cell viability of HEK293 cells (AID 743288). Note: nearly all actives have a fitted effect of over 50% in size. As to conditions: ATP luminescence (CellTiter-Glo), 18 h, hits give low values. The procedure, abridged: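 Steps: plate 2,000 parental HEK293 cells per well; incubate ≥5 h, 37 C; add compounds in DMSO; incubate 18 h, 37 C; add CellTiter-Glo; wait 30 min at room temperature; read luminescence.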

Each structure is given as a SMILES string. “And” between values parts separate entries of the source, which are not always exact repeats. Equal values may be shown once. Unmarked numbers belong to inactive results. Results filed as inconclusive are left out. A call without a number means that no potency is given here. The source made the active and inactive calls. Unless noted, calls come from the whole dose curve; as a rule, active = well fitted curve in the direction sought with a large enough effect; inconclusive = small, poorly fitted or top-dose-only effect, or another doubt; inactive = no such curve, though single readings can be large; an effect the other way counts as inactive or inconclusive.

On to `N#C/C(=C1/SC[C@@H](c2ccc(Cl)cc2Cl)S1)n1ccnc1`, for which, in [1], the max response is 8.83% and -5.83% and 7.31%. For the same compound, the Potency entry in assay [2] is “inactive”. The result in [3] was inactive.
Take `CC(=O)OCC[N+](C)(C)C`: in [1], the max response is 0.348%. Besides, the Potency result in [2] is “inactive”. In addition, the compound was called inactive in assay [3].
Consider `O=C(OCC(COC(=O)c1cccnc1)(COC(=O)c1cccnc1)COC(=O)c1cccnc1)c1cccnc1`, for which the max response in assay [1] was 13.3%. The Potency result in assay [2] is “inactive”. Also, the compound was called inactive in assay [3].
As for `OCc1cccnc1`, the max response in [1] is -22.7%. Also, the Potency result in [2] is “inactive”. Further, in [3], the call was inactive.
On to `O=[N+]([O-])c1ccc(O)c2ncccc12`, for which the Potency in [1] is 8.91 µM (active). The Potency result in assay [2] is “inactive”. Further, the outcome in assay [3] was inactive.
For `CCN(CC)CCOc1ccc(/C(=C(\Cl)c2ccccc2)c2ccccc2)cc1`, the compound was classed as inactive in [4] and in assay [3]. Moreover, the Potency in assay [5] was 70.8 µM (active). Besides, the Potency result in [2] was “inactive”.
Regarding `COC(=O)C1=C(C)NC(COC(N)=O)=C(C(=O)OC(C)C)C1c1cccc(Cl)c1Cl` (centres undefined), in assay [1], the max response is -16.2%. In assay [2], the Potency entry is “inactive”. In assay [3], the call was inactive.
For the compound `O=C(O)c1ccccc1S`, the Potency entry in assay [2] and in assay [6] was “inactive” each time.
On to `O=C(NO)c1ccccc1`, for which the outcome in assay [4] and in [7] was inactive. Besides, the max response was -9.7% in [8], 14.9% in assay [1] and -10.3% in [9]. Moreover, the Potency entry in assay [5] and in [2] was “inactive” throughout.
Consider `CCCCCCCCCCCCCCCC[N+](C)(C)Cc1ccccc1`, for which the Potency in assay [1] is 7.08 µM (active). In assay [2], the Potency entry was “inactive”. In addition, the result in assay [3] was inactive.
As for `CN1CCCN=C1/C=C/c1cccs1`, the max response in [1] is 3.61%. Moreover, in [2], the Potency entry is “inactive”. In addition, the compound was called inactive in assay [3].
On to `CCNC(=O)NCCCOc1cccc(CN2CCCCC2)c1`, for which the max response in assay [1] is -8.1%. For the same compound, in [2], the Potency entry was “inactive”. Further, in [3], the outcome was inactive.
In the case of `CC1(C)O[C@@H]2C[C@H]3[C@@H]4C[C@H](F)C5=CC(=O)C=C[C@]5(C)[C@@]4(F)[C@@H](O)C[C@]3(C)[C@]2(C(=O)CO)O1`, the max response in [1] is -5.96%. Moreover, the Potency entry in assay [2] was “inactive”. Besides, the call in assay [3] was inactive.
`CCOC(=O)O[C@]1(C(=O)OCCl)CC[C@H]2[C@@H]3CCC4=CC(=O)C=C[C@]4(C)[C@H]3[C@@H](O)C[C@@]21C`: in assay [1], the max response was -2.36%. Besides, the Potency result in assay [2] was “inactive”. Besides, in [3], the call was inactive.
With `CC[C@@H]([C@H](C)O)n1ncn(-c2ccc(N3CCN(c4ccc(OC[C@@H]5CO[C@@](Cn6cncn6)(c6ccc(F)cc6F)C5)cc4)CC3)cc2)c1=O`, the max response in assay [1] is 13.4%. The Potency entry in [2] is “inactive”. For the same compound, the call in assay [3] was inactive.
